Whole data set: some 33,000 sequences, median “E-score (dimensionless, -0.5 to 0.5)” near -0.058, cut for the highest 2% near 0.35. The sample holds the highest values, similar sequences and a random draw of the others, so the mix is not that of the screen.
test system: MvaT; experiment: PBM 8-mer E-score (mean of HK and ME arrays) (E-score (dimensionless, -0.5 to 0.5)); higher = stronger relative binding preference
Summary of the method: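 Reported values are rank-based E-scores, taken as the mean of two universal arrays and parsed with a custom script. Each 8-mer score falls between -0.5 and 0.5. The arrays, ME and HK, were double-stranded 60-mers with a constant 25-mer primer region and a variable 35-mer region covering all 8-mers. They were probed, by an earlier protocol, with full-length P. aeruginosa MvaT carrying an N-terminal glutathione S-transferase fusion.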

Row | Sequence | PBM 8-mer E-score
1 | AGTATTTC | 0.207
2 | CGGTACTA | -0.0157
3 | AATTTTTG | 0.194
4 | AGTATAGA | 0.0904
5 | CAGTTCAA | 0.0238
6 | GAATAAGC | 0.194
7 | CAGCTCGG | -0.199
8 | ACCCTTTC | -0.289
9 | AATAAACT | 0.293
10 | GAAAGCGA | 0.0347
11 | GGGTCCAC | -0.22
12 | GATAAACA | 0.278
13 | GCATATTA | 0.278
14 | AATTATCT | 0.296
15 | ACGTAAAC | -0.0262
16 | GGGTGCAA | -0.0874
17 | ATCGACAC | -0.0169
18 | GAATAAAA | 0.354
19 | CCAATACA | 0.142
20 | CACATAAA | 0.179
21 | CATAATTC | 0.223
22 | ACTTTTAA | 0.383
23 | AAGTTTGA | 0.289
24 | CAATTTAG | 0.2

Row | Sequence | PBM 8-mer E-score
25 | GGTATAAC | 0.226
26 | GGGGCCAA | -0.225
27 | ATTTTAAC | 0.307
28 | AACGCCAG | -0.15
29 | GCCACACC | -0.0459
30 | AGGCTTAG | -0.104
31 | ATAATAAG | 0.43
32 | AACGCGTG | -0.0417
33 | CACATATA | 0.405
34 | ATGTAAAA | 0.247
35 | CAACTTTA | 0.297
36 | CTAACTAA | 0.286
37 | CACATAAC | 0.209
38 | CGAAAGTC | -0.0957
39 | GATTAATC | 0.317
40 | AGCCTGTA | -0.00993
41 | AGGGCCCG | -0.227
42 | CTATCCAA | -0.0391
43 | TAAATCAA | 0.341
44 | ACTAATTG | 0.308
45 | ACAATTAC | 0.319
46 | AGGTCGCG | -0.202
47 | GCGACTCC | -0.217
48 | GATAATGA | 0.225

Row | Sequence | PBM 8-mer E-score
49 | CAGGATGG | -0.189
50 | AATATTCA | 0.312
51 | ACGACTAG | -0.185
52 | AATACATT | 0.374
53 | GATAGTAA | 0.284
54 | AATTAATC | 0.366
55 | ATAACTGA | 0.246
56 | ATACATAT | 0.394
57 | CCAATTAA | 0.306
58 | ATAGTATA | 0.38
59 | CTAAATAA | 0.365
60 | AAACTATT | 0.371
61 | ACCTATAA | 0.208
62 | GAATATTA | 0.4
63 | ATGCGGTA | -0.111
64 | AAGGAGTC | -0.047
65 | CAATACAA | 0.199
66 | ATAAAGTG | 0.228
67 | ATAACTAA | 0.32
68 | CGTCCCCC | -0.209
69 | GTTAAGTA | 0.203
70 | AATATTCT | 0.36
71 | ATAATTAG | 0.429
72 | CATTGTTA | 0.157

Row | Sequence | PBM 8-mer E-score
73 | ATAGTGTG | 0.179
74 | ACTCGTGA | -0.0788
75 | ACAAATAC | 0.247
76 | GCCTGTCC | -0.241
77 | AGATATAA | 0.373
78 | TATAAAAA | 0.371
79 | AACGCTTA | 0.0532
80 | AAAACTTG | 0.1
81 | TCAAACGA | 0.0344
82 | CCGGGACC | -0.311
83 | AAATCATG | -0.0303
84 | GATTATGA | 0.0705
85 | GATATTAC | 0.293
86 | AATTATAT | 0.461
87 | GCTCGCAA | -0.107
88 | AATATAAG | 0.351
89 | GGATAAAA | 0.265
90 | CAGGACAC | -0.248
91 | CGCAAGAG | 0.0446
92 | CTCCGGTA | -0.227
93 | GTTATTAA | 0.383
94 | CTATAAAA | 0.171
95 | ATTTTCGA | 0.0907
96 | ACTGGATA | 0.12

Row | Sequence | PBM 8-mer E-score
97 | ACATGTAC | 0.243
98 | AAAAAAAT | 0.227
99 | CAGTTGAC | 0.0902
100 | CTAAGCAC | -0.0271
101 | TCATGACA | -0.0413
102 | TATTTTAA | 0.41
103 | CATACATA | 0.277
104 | GGTCCGAA | -0.0643
105 | AATAATAA | 0.478
106 | GATTATAA | 0.41
107 | ACCTACGA | -0.0935
108 | AGATAGAT | 0.152
109 | ATCTTCCC | -0.117
110 | ACAGATAC | 0.102
111 | CTCTTATA | 0.289
112 | ACAAACCA | 0.185
113 | GCGTCAGA | -0.131
114 | CATAATGG | 0.178
115 | CTATAATC | 0.295
116 | AAATGGTC | -0.0709
117 | AACCACTC | 0.00691
118 | GTCTTCGA | -0.0711
119 | AGGTTAAA | 0.0501
